According to PubChem BioAssay (NCATS):
Where “and” joins values, the source holds several entries; their conditions need not be identical. Equal entries are not always repeated. Records with an inconclusive call do not appear. Calls of active or inactive are those of the source. Unless noted, calls follow the shape of the dose curve; as a rule, active = well fitted curve in either direction with a large enough effect (not every such curve was filed as active); inconclusive = small, poorly fitted or top-dose-only effect, or another doubt; inactive = flat fitted curve, though single readings scatter.

How the values were obtained:
[1] = AP1 Signaling Pathway (AID 357); conditions: ME-180 AP-1-bla reporter, EGF-induced, beta-lactamase ratio, 5 h; at 7.69 µM (top of the series) unless noted;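 also: ME-180 reporter cells stimulated with EGF at its EC50 level; % is scaled to controls: 0 for no effect and ±100 for the full control effect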
In short: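 AP-1-bla ME-180 cells, Opti-MEM + 0.5% dialyzed FBS, plated overnight 37 °C. Cpd titration + EC50 EGF, 5 h 37 °C. CCF4 2.5 h RT; ex 405, em 460/530 ratio → %activity, AC50.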

[2] = target: Cytochrome P450 1A2 (Homo sapiens) (UniProt P05177); assay: p450-cyp1a2 (AID 410; calls by dose curve; also: potency is read from the fitted curve at half-maximal effect;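 as to activity change, negative = inhibition: -100% = full effect of reference inhibitor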); conditions: recombinant CYP1A2, luciferin-ME demethylation, luminescence; series mostly up to 11.4 µM
In short: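 20nM CYP1A2 with 100uM Luciferin-ME (at Km) in 100mM KPO4; compound preincubated 10 min, NADPH regeneration added, 60 min at room temperature. Luciferin quantified by luminescence after detection reagent; normalized to 57 uM furafylline.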

[3] = NFAT Signaling Pathway (AID 444); conditions: Jurkat NFAT-bla M1, carbachol, beta-lactamase ratio, 5 h; at 7.69 µM (top of the series) unless noted;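 also: carbachol stimulus at about its EC50 of 1 µM final; % is scaled to controls: 0 for no effect and ±100 for the full control effect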
In short: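 Jurkat cells with NFAT-driven β-lactamase reporter and co-expressed M1 receptor, stimulated with carbachol (final 1 uM, ~EC50), compound titration, 5 h at 37 °C. CCF4 loaded 1 h at RT; 460/530 nm ratio gave %activity and AC50.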

[4] = Stat Signaling Pathway (AID 446); conditions: ME-180 SIE beta-lactamase reporter, IL-6 stimulated, 5 h; at 7.69 µM (top of the series) unless noted;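 also: ME-180 cervical cancer cells given 40 pM IL-6 alongside compound; SIE-controlled beta-lactamase reporter measured as 460/530 nm FRET emission ratio; % is scaled to controls: 0 for no effect and ±100 for the full control effect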
In short: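 Screening format detects activators and inhibitors alike: ME-180 SIE-bla cells stimulated at 40 pM IL-6 for 5 hrs with compound, then dual-emission beta-lactamase read at 405 nm excitation.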

[5] = target: Glucocorticoid receptor (Homo sapiens) (UniProt P04150); assay: GR-GFP Redistribution (AID 450;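 active = compounds whose dose series gives a full or clear partial fitted curve of increased nuclear translocation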; also: potency is read from the fitted curve at half-maximal effect); conditions: U2OS GR-GFP nuclear translocation, laser cytometry, 2 h
[6] = target: Glucocorticoid receptor (Homo sapiens) (UniProt P04150); assay: GR-EFC Redistribution (AID 451; calls by dose curve; also: potency is read from the fitted curve at half-maximal effect); conditions: CHO-K1 GR-EFC translocation, beta-gal luminescence, 2 h
In short: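 CHO-K1 cells expressing nuclear EA and GR-ED fragments of b-gal; compounds titrated up to 46 uM final, 2 h at 37 C. GR nuclear translocation read as complemented b-gal luminescence after 1 h RT detection.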

[7] = target: Mitogen-activated protein kinase 10 (Mus musculus) (UniProt Q61831); assay: JNK3 AlphaScreen Assay (AID 530); conditions: JNK3 lysate, c-Jun phosphorylation; series mostly up to 57.1 µM;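 also: kinase came from lysate of stimulated human HepG2 cells; signal reports phosphorylation of biotinylated GST-cJun 1-79 at Ser73 with 10 µM ATP; % is scaled to controls: 0 for no effect and ±100 for the full control effect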
In short: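 Pre-activated (IL-1β/TNFα) JNK3 in HepG2 lysates phosphorylates biotin-GST-cJun(1-79), 10 uM ATP; anti-phospho-cJun(Ser73) AlphaScreen read at room temperature, pH 7.6 Tris buffer. Compounds pre-incubated 15 min as titrations.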

[8] = target: Cytochrome P450 2D6 (Homo sapiens) (UniProt P10635); assay: qHTS Assay for Inhibitors and Substrates of Cytochrome P450 2D6 (AID 891; active = well fitted curve in the direction sought with a large enough effect; an effect the other way counts as inactive or inconclusive; also: potency is read from the fitted curve at half-maximal effect; nearly all actives have a fitted effect of over 60% in size); conditions: recombinant CYP2D6, luciferin-ME EGE luminescence; series mostly up to 11.4 µM
In short: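 Human CYP2D6 (5 nM) with 30 uM Luciferin-ME EGE (at Km) in 100 mM KPO4, compound preincubated 10 min, then NADPH regeneration system for 60 min at room temperature. Luciferin read by luminescence; normalized to 1.43 uM quinidine.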

[9] = qHTS Assay for Identification of Small Molecule Antagonists for NFkB Signaling Pathway (AID 895; active = well fitted inhibition curve with a large enough effect in the signal ratio, with a control signal flat, not every such curve was filed as active; the % refers to the signal ratio; also: % is scaled to controls: 0 for no effect and ±100 for the full control effect); conditions: NFkB beta-lactamase reporter cells, FRET ratio 460/530; series mostly up to 38.3 µM
In short: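 ME-180 NFkB-bla cells (beta-lactamase under NFkB response element), plated overnight, treated with compound then 10 pM TNF alpha (about EC50) for 5 hrs at 37 C. LiveBLAzer FRET read at 460/530 nm emission, 405 nm excitation.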

[10] = target: Muscarinic acetylcholine receptor M1 (Rattus norvegicus) (UniProt P08482); assay: qHTS Assay for Antagonists of Acetylcholine Muscarinic M1 Receptor: Measurement of IP-One Response (AID 944; active = well fitted curve in the direction sought with a large enough effect; an effect the other way counts as inactive or inconclusive; also: nearly all actives have a fitted effect of over 75% in size); conditions: CHO-M1 cells, IP-One HTRF, antagonist mode; series mostly up to 46.1 µM
In short: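 CHO cells stably expressing rat M1, pretreated 10 min with compound, then stimulated 30 min with carbachol at EC80 (200 nM) in LiCl-containing buffer pH 7.4; IP1 accumulation read by HTRF competition (665/620 nm).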

[11] = target: Pyruvate kinase (Leishmania mexicana) (UniProt Q27686); assay: qHTS Validation Assay for Inhibitors of Leishmania Mexicana Pyruvate Kinase (AID 945; active = well fitted curve in the direction sought with a large enough effect; an effect the other way counts as inactive or inconclusive;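 also: 0% = DMSO only neutral control wells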); conditions: purified L. mexicana pyruvate kinase, enzyme activity, E451W mutant enzyme; series mostly up to 57.5 µM
In short: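 Mutant LmPYK (E451W), 0.2 nM, plus 0.5 mM PEP and 0.1 mM ADP in 50 mM imidazole pH 7.2 containing 0.01% Tween 20 and 0.05% BSA. Incubated 1 h at room temperature; luminescence via PKLight, normalized to DMSO.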

[12] = target: Pyruvate kinase PKM (Homo sapiens) (UniProt P14618); assay: qHTS Assay for Activators of Human Muscle Pyruvate Kinase (AID 954; active = well fitted curve in the direction sought with a large enough effect, not every such curve was filed as active;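 also: 0% = uninhibited enzyme and -100% = no enzyme or full thiadiazolimine inhibition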); conditions: purified human muscle pyruvate kinase, luciferase-coupled luminescence, 1 h; series mostly up to 57.5 µM
In short: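 Reaction: 0.1 nM purified PKM2 with 0.5 mM phosphoenolpyruvate and 0.1 mM ADP, room temperature, 1 h. Readout: luciferase-based ATP luminescence after stop reagent. Activators judged against a 0.3 nM enzyme column.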

[13] = target: Alpha-galactosidase A (Homo sapiens) (UniProt P06280); assay: Counterscreen for Glucocerebrosidase Inhibitors: qHTS Assay for Human alpha-Galactosidase at pH 4.5 (AID 992; active = well fitted curve in the direction sought with a large enough effect; an effect the other way counts as inactive or inconclusive; also: 0% is about no effect); conditions: purified enzyme, fluorogenic substrate; series mostly up to 76.9 µM
In short: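 Concentration-response curves (0.7 nM to 77 uM final) were modeled with the Hill equation to give AC50. Reactions: 2 nM enzyme, 80 uM fluorogenic alpha-galactoside, pH 4.5 citric acid buffer, 20 min, room temperature.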

[14] = target: Cytochrome P450 3A4 (Homo sapiens) (UniProt P08684); assay: qHTS Assay for Activators of Cytochrome P450 3A4 (AID 885; active = well fitted curve in the direction sought with a large enough effect; an effect the other way counts as inactive or inconclusive; also: nearly all actives have a fitted effect of over 65% in size); conditions: recombinant CYP3A4, Luciferin-PPXE luminescence, 60 min; series mostly up to 57.1 µM
In short: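 Steps: enzyme/substrate mix dispensed; compound added, 10 min RT; NADPH regeneration solution added, 60 min RT; luciferin detection buffer stops reaction; 20 min later luminescence measured.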

[15] = target: Muscarinic acetylcholine receptor M1 (Rattus norvegicus) (UniProt P08482); assay: qHTS Assay for Antagonists of Acetylcholine Muscarinic M1 Receptor: Kinetic Measurement of Intracellular Calcium Response (AID 943; active = well fitted curve in the direction sought with a large enough effect; an effect the other way counts as inactive or inconclusive; also: nearly all actives have a fitted effect of over 75% in size; also: potency is read from the fitted curve at half-maximal effect); conditions: M1-expressing cells, kinetic intracellular calcium fluorescence; series mostly up to 35.3 µM
In short: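 CHO cells expressing rat M1 receptor, Fluo-4 loaded, preincubated 10 min with compound, then stimulated with EC80 carbachol (100 nM final). Kinetic calcium fluorescence over 4 min; response taken as peak over basal signal.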

[16] = target: 3',5'-cyclic-AMP phosphodiesterase 4B (Homo sapiens) (UniProt Q07343); assay: qHTS Assay for Inhibitors of PDE-IV (AID 607; active = well fitted activation curve with a large enough effect in the main read-out, with a control signal flat, not every such curve was filed as active; also: % of control where 0% means no effect); conditions: HEK293 ACTOne CNG channel cells, membrane potential fluorescence; series mostly up to 22.9 µM
In short: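 The readout is membrane depolarisation from a cAMP-sensing CNG channel, detected with a potential dye at ex 535/em 590. Cells were HEK293-derived (endogenous PDE-IV) at 1000 cells/well, titrated up to 22.9 uM final.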

[17] = target: Cytochrome P450 2C19 (Homo sapiens) (UniProt P33261); assay: qHTS Assay for Inhibitors and Substrates of Cytochrome P450 2C19 (AID 899; active = well fitted curve in the direction sought with a large enough effect; an effect the other way counts as inactive or inconclusive; also: % is scaled to controls: 0 for no effect and ±100 for the full control effect; nearly all actives have a fitted effect of over 60% in size); conditions: recombinant CYP2C19, luciferin-H EGE luminescence; series mostly up to 11.4 µM
In short: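 5 nM human CYP2C19 with 10uM Luciferin-H EGE (at KM) in 50mM KPO4, compound preincubated 10 min at 37C, then NADPH regeneration for 60 min at 37C. Luciferin read by luminescence after detection reagent; normalized to 57uM ketoconazole as full inhibition.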

Glucocorticoid receptor (Homo sapiens), sequence (P04150 whole entry, looked up, the tested form may be a part): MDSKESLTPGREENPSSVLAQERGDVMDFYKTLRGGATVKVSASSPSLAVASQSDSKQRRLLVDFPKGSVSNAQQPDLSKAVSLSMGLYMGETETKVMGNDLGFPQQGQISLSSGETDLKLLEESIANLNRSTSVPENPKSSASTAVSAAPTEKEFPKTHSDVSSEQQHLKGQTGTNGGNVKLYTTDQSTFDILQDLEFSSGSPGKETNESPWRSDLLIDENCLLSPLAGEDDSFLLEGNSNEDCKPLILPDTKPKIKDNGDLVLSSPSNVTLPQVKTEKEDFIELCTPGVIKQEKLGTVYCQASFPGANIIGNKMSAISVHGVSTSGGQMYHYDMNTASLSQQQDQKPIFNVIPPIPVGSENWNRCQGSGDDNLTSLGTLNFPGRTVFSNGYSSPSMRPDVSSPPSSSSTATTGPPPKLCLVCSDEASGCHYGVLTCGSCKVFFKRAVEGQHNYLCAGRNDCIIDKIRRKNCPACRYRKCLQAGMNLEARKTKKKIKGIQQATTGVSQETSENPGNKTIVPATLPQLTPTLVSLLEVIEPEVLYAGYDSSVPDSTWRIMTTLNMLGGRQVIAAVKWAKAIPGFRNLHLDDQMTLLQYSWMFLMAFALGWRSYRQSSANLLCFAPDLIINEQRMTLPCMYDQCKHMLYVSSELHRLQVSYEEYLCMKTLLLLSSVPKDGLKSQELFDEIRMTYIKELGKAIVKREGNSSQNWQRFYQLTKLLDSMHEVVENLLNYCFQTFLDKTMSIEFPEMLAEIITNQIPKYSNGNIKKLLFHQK
Alpha-galactosidase A (Homo sapiens), sequence (P06280 whole entry, looked up): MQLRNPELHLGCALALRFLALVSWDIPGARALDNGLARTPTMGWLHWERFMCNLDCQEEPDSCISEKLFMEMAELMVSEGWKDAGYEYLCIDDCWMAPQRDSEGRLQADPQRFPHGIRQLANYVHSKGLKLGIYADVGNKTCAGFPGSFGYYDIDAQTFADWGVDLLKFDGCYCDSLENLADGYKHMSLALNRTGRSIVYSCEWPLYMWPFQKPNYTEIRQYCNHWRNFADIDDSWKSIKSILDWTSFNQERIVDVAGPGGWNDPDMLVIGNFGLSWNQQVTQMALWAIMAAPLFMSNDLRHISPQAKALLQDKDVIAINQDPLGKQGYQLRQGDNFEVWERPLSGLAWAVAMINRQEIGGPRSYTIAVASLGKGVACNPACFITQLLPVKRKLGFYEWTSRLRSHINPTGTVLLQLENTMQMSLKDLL
Cytochrome P450 3A4 (Homo sapiens), sequence (P08684 whole entry, looked up): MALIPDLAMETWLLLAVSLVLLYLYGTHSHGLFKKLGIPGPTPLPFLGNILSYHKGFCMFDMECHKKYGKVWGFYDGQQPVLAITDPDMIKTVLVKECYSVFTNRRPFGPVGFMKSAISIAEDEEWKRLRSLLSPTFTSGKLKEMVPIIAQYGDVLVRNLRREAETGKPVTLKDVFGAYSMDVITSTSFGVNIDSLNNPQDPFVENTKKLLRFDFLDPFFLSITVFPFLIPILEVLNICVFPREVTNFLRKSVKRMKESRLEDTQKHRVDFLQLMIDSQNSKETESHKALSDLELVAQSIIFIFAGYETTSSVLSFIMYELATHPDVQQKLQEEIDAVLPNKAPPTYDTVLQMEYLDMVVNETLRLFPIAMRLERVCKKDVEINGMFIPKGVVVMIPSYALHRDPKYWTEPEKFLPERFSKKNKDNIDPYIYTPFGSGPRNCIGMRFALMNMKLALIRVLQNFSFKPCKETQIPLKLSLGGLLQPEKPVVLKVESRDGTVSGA
Pyruvate kinase (Leishmania mexicana), sequence (Q27686 2-499 E452W): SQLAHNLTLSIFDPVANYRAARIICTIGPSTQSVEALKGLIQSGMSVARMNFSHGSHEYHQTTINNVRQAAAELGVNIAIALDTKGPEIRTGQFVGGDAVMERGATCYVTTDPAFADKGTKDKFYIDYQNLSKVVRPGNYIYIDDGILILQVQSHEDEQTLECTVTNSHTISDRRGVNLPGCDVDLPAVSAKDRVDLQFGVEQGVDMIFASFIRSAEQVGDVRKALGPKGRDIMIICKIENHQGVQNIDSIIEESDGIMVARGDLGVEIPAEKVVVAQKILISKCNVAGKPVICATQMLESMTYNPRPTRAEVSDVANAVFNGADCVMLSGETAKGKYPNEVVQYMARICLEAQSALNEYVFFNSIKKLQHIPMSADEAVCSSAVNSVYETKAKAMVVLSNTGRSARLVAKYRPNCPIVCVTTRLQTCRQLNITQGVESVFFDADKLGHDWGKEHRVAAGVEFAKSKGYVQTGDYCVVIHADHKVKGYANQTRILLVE
3',5'-cyclic-AMP phosphodiesterase 4B (Homo sapiens), sequence (Q07343 whole entry, looked up): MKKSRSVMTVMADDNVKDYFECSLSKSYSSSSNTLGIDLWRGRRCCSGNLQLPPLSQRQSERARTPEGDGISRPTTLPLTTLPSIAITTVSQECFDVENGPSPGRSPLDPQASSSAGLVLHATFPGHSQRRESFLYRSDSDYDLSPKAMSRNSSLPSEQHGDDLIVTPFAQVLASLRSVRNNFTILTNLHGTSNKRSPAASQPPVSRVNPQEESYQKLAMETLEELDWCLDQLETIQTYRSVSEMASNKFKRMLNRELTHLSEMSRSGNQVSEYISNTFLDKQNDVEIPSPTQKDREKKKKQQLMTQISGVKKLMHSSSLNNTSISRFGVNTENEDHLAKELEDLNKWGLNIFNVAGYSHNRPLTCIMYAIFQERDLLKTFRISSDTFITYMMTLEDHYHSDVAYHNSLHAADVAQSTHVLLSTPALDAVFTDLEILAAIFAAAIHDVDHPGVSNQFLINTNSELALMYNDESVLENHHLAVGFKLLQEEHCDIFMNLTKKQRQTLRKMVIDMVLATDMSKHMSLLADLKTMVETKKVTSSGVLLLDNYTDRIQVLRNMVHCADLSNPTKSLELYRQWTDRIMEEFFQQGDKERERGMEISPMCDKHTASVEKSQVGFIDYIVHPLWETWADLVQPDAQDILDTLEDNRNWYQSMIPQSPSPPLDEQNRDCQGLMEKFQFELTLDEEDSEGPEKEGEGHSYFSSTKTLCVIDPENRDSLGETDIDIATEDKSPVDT
Pyruvate kinase PKM (Homo sapiens), sequence (P14618 whole entry, looked up): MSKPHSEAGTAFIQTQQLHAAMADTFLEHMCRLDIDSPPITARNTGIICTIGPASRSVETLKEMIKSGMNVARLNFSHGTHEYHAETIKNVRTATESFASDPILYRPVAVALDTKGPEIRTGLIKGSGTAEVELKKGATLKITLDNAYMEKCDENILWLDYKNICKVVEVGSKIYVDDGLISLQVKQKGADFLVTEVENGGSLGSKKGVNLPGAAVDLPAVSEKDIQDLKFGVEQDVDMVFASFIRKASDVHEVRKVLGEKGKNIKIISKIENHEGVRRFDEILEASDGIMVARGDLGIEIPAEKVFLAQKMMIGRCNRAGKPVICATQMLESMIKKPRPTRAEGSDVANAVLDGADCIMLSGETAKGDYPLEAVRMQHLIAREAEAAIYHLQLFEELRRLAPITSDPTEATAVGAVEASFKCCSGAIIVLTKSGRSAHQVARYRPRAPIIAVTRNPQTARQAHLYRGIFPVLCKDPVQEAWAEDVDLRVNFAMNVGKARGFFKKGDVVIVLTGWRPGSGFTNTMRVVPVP
Cytochrome P450 1A2 (Homo sapiens), sequence (P05177 whole entry, looked up): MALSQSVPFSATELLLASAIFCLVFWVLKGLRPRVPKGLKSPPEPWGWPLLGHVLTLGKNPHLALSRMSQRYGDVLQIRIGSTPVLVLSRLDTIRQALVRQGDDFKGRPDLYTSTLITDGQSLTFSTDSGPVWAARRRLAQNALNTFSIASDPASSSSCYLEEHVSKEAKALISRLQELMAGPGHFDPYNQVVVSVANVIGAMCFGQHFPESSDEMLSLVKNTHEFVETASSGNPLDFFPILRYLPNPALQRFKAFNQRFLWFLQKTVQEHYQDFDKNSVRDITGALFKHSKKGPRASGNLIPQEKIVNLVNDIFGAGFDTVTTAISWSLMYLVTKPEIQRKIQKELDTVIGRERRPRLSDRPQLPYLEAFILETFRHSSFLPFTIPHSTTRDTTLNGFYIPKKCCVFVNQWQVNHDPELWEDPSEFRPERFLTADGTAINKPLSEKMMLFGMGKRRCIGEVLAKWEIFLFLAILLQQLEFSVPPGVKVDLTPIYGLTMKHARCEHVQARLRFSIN
Muscarinic acetylcholine receptor M1 (Rattus norvegicus), sequence (P08482 whole entry, looked up): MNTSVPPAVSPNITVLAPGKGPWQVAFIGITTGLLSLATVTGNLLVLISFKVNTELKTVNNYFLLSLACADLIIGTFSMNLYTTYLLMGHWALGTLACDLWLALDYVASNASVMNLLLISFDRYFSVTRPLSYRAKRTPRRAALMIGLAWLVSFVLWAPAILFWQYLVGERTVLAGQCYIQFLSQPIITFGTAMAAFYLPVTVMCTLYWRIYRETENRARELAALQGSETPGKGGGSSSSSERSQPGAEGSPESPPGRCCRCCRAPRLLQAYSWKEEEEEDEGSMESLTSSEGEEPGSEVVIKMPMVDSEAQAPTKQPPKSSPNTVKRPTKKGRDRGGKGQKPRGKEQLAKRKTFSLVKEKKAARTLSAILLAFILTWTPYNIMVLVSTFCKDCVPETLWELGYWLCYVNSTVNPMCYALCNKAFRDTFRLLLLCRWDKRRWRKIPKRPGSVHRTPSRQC
Cytochrome P450 2D6 (Homo sapiens), sequence (P10635 whole entry, looked up): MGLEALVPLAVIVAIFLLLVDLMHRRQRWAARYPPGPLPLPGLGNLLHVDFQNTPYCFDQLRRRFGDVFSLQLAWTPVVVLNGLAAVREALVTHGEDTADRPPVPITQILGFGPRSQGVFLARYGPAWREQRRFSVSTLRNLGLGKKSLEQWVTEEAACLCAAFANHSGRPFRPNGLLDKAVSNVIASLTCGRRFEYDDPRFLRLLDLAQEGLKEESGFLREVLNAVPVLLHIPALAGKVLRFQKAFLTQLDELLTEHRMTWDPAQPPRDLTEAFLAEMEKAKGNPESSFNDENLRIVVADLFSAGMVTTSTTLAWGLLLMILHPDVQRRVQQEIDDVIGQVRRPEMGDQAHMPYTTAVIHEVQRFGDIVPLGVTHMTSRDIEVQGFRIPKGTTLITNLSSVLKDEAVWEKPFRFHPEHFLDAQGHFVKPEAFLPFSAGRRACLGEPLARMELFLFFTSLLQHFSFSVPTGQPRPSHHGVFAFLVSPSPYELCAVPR

CN1C[C@@H](CS(=O)(=O)N(C)C)C[C@H]2c3cccc4c3c(cn4C)C[C@@H]21
active: Potency [2] 25.1 µM | Potency [8] 3.98 µM
inactive: activity change, negative = inhibition [1] 2.96% [at 38 µM] | activity change, negative = inhibition [3] 4.13% [at 38 µM] | activity, negative = inhibition [4] -10.8% [at 38 µM] | Potency [5] > 46 µM | Potency [6] > 46 µM | Potency [7] | Potency [9] | Potency [10] | outcome [11] | outcome [12] | outcome [13]

C[C@]12CC[C@H](O)C[C@@H]1CC[C@H]1[C@H]2CC[C@]2(C)[C@H](C(=O)CO)CC[C@@H]12
active: Potency [2] 25.1 µM
inactive: activity change, negative = inhibition [1] 0.537% [at 38 µM] | activity change, negative = inhibition [3] 0.826% [at 38 µM] | activity, negative = inhibition [4] 11.8% [at 38 µM] | Potency [5] > 46 µM | Potency [6] > 46 µM | Potency [14] | Potency [9] | Potency [15] | outcome [11] | outcome [12] | outcome [13]

NC(=O)CN1C[C@@H](O)CC1=O
inactive: activity change, negative = inhibition [1] 2.98% [at 38 µM] | Potency [2] | activity change, negative = inhibition [3] 17.8% [at 38 µM] | activity, negative = inhibition [4] -8.38% [at 38 µM] | Potency [5] > 46 µM | Potency [6] > 46 µM | Potency [7] | outcome [16] | Potency [10] | outcome [11] | outcome [12] | outcome [13]

Nc1ncnc2c1ncn2[C@@H]1O[C@@H](COP(=O)(O)CP(=O)(O)OP(=O)(O)O)[C@H](O)[C@@H]1O
inactive: activity change, negative = inhibition [1] -0.584% [at 38 µM] | Potency [2] | activity change, negative = inhibition [3] 3.86% [at 38 µM] | activity, negative = inhibition [4] -9.36% [at 38 µM] | Potency [5] > 46 µM | Potency [6] > 46 µM | Potency [7] | outcome [16] | Potency [10] | outcome [11] | outcome [12] | outcome [13]

C[N+]1(C)C2CC(OC(=O)C(CO)c3ccccc3)CC1[C@@H]1O[C@H]21 (some centres undefined)
active: activity change, negative = inhibition [3] -56.8% [at 38 µM]
inactive: activity change, negative = inhibition [1] -8.85% [at 38 µM] and -6.94% [at 38 µM] | Potency [2] | activity, negative = inhibition [4] 5.12% [at 38 µM] and -2.5% [at 38 µM] | Potency [5] > 46 µM | Potency [7] | Potency [14] | Potency [9] | outcome [11] | outcome [12] | outcome [13]

CCNC(=O)[C@@H]1O[C@@H](n2cnc3c(N)ncnc32)[C@@H](O)[C@H]1O
inactive: activity change, negative = inhibition [1] -6.61% [at 38 µM] | Potency [2] | activity change, negative = inhibition [3] -9.11% [at 38 µM] | activity, negative = inhibition [4] 24.4% [at 38 µM] | Potency [5] > 46 µM | Potency [7] | Potency [9] | Potency [17] | Potency [15] | Potency [10] | outcome [11] | outcome [12] | outcome [13]

C[C@@]12CC[C@H]3[C@@H](CC=C4C[C@H](OS(=O)(=O)O)CC[C@]43C)[C@H]1CCC2=O
inactive: activity change, negative = inhibition [1] -6.95% [at 38 µM] | Potency [2] | activity change, negative = inhibition [3] -0.252% [at 38 µM] | activity, negative = inhibition [4] -15.3% [at 38 µM] | Potency [5] > 46 µM | Potency [7] | Potency [9] | Potency [15] | Potency [10] | outcome [11] | outcome [12] | outcome [13]

COc1cc(C[C@H](C)N)c(OC)cc1I
inactive: activity change, negative = inhibition [1] 8.22% [at 38 µM] and 4.79% [at 38 µM] | activity change, negative = inhibition [3] -22.6% [at 38 µM] and -16.3% [at 38 µM] | activity, negative = inhibition [4] -6.07% [at 38 µM] | Potency [5] > 46 µM | Potency [6] > 46 µM | Potency [7] | outcome [16] | Potency [14] | outcome [11] | outcome [12] | outcome [13]
active: Potency [2] 6.31 µM and 12.6 µM | Potency [15] 0.891 µM

N[C@H](Cn1ccc(=O)[nH]c1=O)C(=O)O
inactive: activity change, negative = inhibition [1] -6.11% [at 38 µM] | Potency [2] | activity change, negative = inhibition [3] -2.89% [at 38 µM] | activity, negative = inhibition [4] 4.92% [at 38 µM] | Potency [5] > 46 µM | Potency [6] > 46 µM | outcome [16] | Potency [9] | Potency [15] | outcome [11] | outcome [12] | outcome [13]
active: Potency [8] 3.98 µM

C[C@@]12CC[C@H]3[C@@H](CC[C@@H]4C[C@H](O)CC[C@]43C)[C@H]1CC[C@H]2O
inactive: activity change, negative = inhibition [1] -12.3% [at 38 µM] | activity change, negative = inhibition [3] 6.96% [at 38 µM] | activity, negative = inhibition [4] 24.5% [at 38 µM] | Potency [5] > 46 µM | Potency [6] > 46 µM | Potency [7] | outcome [16] | Potency [14] | Potency [10] | outcome [11] | outcome [12] | outcome [13]
active: Potency [2] 15.8 µM
